Assay results from PubChem BioAssay (Tox21).
A number with no mark means an inactive call. Activity calls are given as the source filed them. Calls come from the whole dose curve; as a rule, active = well fitted curve in the direction sought with a large enough effect in the repeat runs; inconclusive = weak or mixed curves; inactive = flat fitted curve, though single readings scatter.

experiment: qHTS assay to test for compound auto fluorescence at 460 nm (blue) in HEK293 cells (AID 720678); conditions: blue autofluorescence 405/460 nm; series mostly up to 91.3 µM
From the text: National Center for Advancing Translational Sciences [NCATS]
NIH Chemical Genomics Center [NCGC]
U.S. Environmental Protection Agency [EPA]
National Institutes of Environmental Health Sciences [NIEHS]
National Toxicology Program [NTP]
U.S. Food and Drug Administration [FDA]
Compound auto fluorescence often interferes with screening of the compound library against various biological targets and signaling pathways. Some of these compounds may have fluorophoric properties. Such properties may interfere with the assay outputs resulting in false positives and/or negatives. To decrease such complications and ensure the compound activities are relevant in terms of biological response, the Tox21 10K compound library was screened for auto fluorescence.
From the fluorophores used as reporter signals in our screening assays, the auto fluorescence equivalencies of compounds against three fluorophores have been evaluated: Triamterene, Fluorescein and Rose Bengal sodium for blue, green and red fluorescence, respectively. The fluorescence intensities were measured using Excitation/Emission wavelengths at 405/460nm, 485/535nm and 540/590nm for blue, green and red labels, respectively. This assay includes the blue fluorescence data.
Tox21 Assay Protocol Summary:
2,000 HEK293 cells in 5 uL of culture medium containing 10% dialyzed FBS per well were dispensed into black wall/clear bottom 1536-well plates using a Multidrop Combi Dispenser (Thermo Scientific). The assay plates were incubated for 4-5 hr at 37C to allow cell attachment to the well bottom, followed by the transfer of 23 nL compound or DMSO vehicle by a pintool work station (Kalypsys, San Diego, CA). After the assay plates were incubated overnight at 37C and 5% CO2, fluorescence intensities in the assay plates were measured by an Envision (PerkinElmer, Shelton, CT) plate reader using three labels for measuring blue, green and red fluorescence at […] 460, 535 and 590nm respectively.
% is set by controls: 0 for no effect and ±100 for the full control effect.

Row | Structure (SMILES) | outcome | fluorescence, % of triamterene
1 | CCC(=O)c1ccc(Cl)cc1 | inactive | –
2 | CCC(C(N)=O)N1CCCC1=O (stereo not given) | inactive | –
3 | O=C(O)CBr | inactive | –
4 | N[C@@H]1C[C@H]1c1ccccc1 | inactive | –
5 | CC(C)(C)NC[C@H](O)c1ccc(O)cc1Cl | inactive | –
6 | CCCCCCCCBr | inactive | –
7 | O=P(O)(O)CN(CP(=O)(O)O)CP(=O)(O)O | – | 0.0178% [at 18.6 µM]
8 | NNC(N)=O | inactive | –
9 | CCC1(c2cccc(O)c2)CCCCN(C)C1 (stereo not given) | – | 0.018% [at 18.6 µM]
10 | NNCc1ccccc1 | inactive | –
11 | O=C(Cl)OCc1ccccc1 | inactive | –
12 | C=C1CC[C@@]2(O)[C@H]3Cc4ccc(O)c5c4[C@@]2(CCN3CC2CC2)[C@H]1O5 | inactive | –
13 | CC(C)(C)C(=O)C(Cl)Cl | inactive | –
14 | CNC(=O)NC(O)C(Cl)(Cl)Cl (stereo not given) | inactive | –
15 | CCOC(=O)NC(C)(C)Cc1ccc(Cl)cc1 | inactive | –
16 | C=CC(=O)OCCN(C)C | inactive | –
17 | CCC1(CC)C(=O)C=CNC1=O | inactive | –
18 | CCCCCCCC(=O)Cl | inactive | –
19 | CCN(CCO)CCO | inactive | –
20 | CCOC(=O)COc1ccc(Cl)cc1Cl | inactive | –

Row | Structure (SMILES) | outcome | fluorescence, % of triamterene
21 | C=CCCC#N | inactive | –
22 | CCCCCCC1CCOC1=O (stereo not given) | inactive | –
23 | CC(=NC#N)N(C)Cc1ccc(Cl)nc1 | inactive | –
24 | ClC1=C(Cl)C2(Cl)C(CBr)CC1(Cl)C2(Cl)Cl (stereo not given) | inactive | –
25 | CC(Cc1ccccc1)NCCn1cnc2c1c(=O)n(C)c(=O)n2C (stereo not given) | inactive | –
26 | COc1ccc2c(C(=O)c3ccc(Cl)cc3)c(C)n(CC(=O)O)c2c1 | inactive | –
27 | OCC(Cl)CCl (stereo not given) | inactive | –
28 | Cn1c(N)nc2c3cccnc3ccc21 | inactive | –
29 | CCCOC(=O)Cc1ccc(OCC(=O)N(CC)CC)c(OC)c1 | inactive | –
30 | CS(=O)(=O)c1ccc(C(=O)C2C(=O)CCCC2=O)c(Cl)c1COCC(F)(F)F | inactive | –
31 | CCCCCCCCSC(=O)Oc1cc(Cl)nnc1-c1ccccc1 | inactive | –
32 | [O-][Br+2]([O-])O | inactive | –
33 | ClCCCCl | inactive | –
34 | Cc1ccc2c(c1)C1CN(C)CCC1N2 (stereo not given) | inactive | –
35 | O=C(O)C(Cl)Br (stereo not given) | inactive | –
36 | BrCc1ccc(Br)cc1 | inactive | –
37 | CN(C)CCc1c[nH]c2cccc(OP(=O)(O)O)c12 | inactive | –
38 | CNC(=O)Oc1ccccc1C(C)C | inactive | –
39 | O=CCCl | inactive | –
40 | N#CC(Br)(Br)C(N)=O | inactive | –
